Structures are written as SMILES. Unmarked numbers belong to inactive results.

The first assay concerns Madurella mycetomatis MM55. In words: growth relative to untreated control; higher = less inhibition, active = 20 or less. The note with it: 25 µM. On the procedure:
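Hyphal fragments of M. mycetomatis MM55 or F. senegalensis CBS197.79 in RPMI 1640/MOPS were exposed to each MMV COVID Box or Global Health Priority Box compound at 100 or 25 µM for 7 days at 37 °C. Viability was read with MTS (490 nm, M. mycetomatis) or resazurin (600 nm, F. senegalensis), background-corrected with a medium-only control and expressed as % growth relative to the untreated growth control. Inhibition of more than 80% was taken as growth inhibition.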
For `COc1cccc2c1C(=O)c1c(O)c3c(c(O)c1C2=O)C[C@@](O)(C(=O)CO)C[C@@H]3O[C@H]1C[C@H](N)[C@H](O)[C@H](C)O1`, the growth was 116%.

With `CCN(CCO)CCCC(C)Nc1ccnc2cc(Cl)ccc12` (stereo not given), the growth was 85.1%.

In the case of `CC[C@H](C)[C@H]1O[C@]2(C=C[C@@H]1C)C[C@@H]1C[C@@H](C/C=C(\C)[C@@H](O[C@H]3C[C@H](OC)[C@@H](O[C@H]4C[C@H](OC)[C@H](NC(C)=O)[C@H](C)O4)[C@H](C)O3)[C@@H](C)/C=C/C=C3\CO[C@@H]4[C@H](O)C(C)=C[C@@H](C(=O)O1)[C@]34O)O2`, the growth was 74.9%.

Turning to `Cn1cc(CN2CCc3c(c(C(=O)NCc4nccs4)nn3Cc3ccccc3)C2)c2ccccc21`, the growth is 88.4%.

For `CC(C)(C)NC(=O)[C@@H]1CN(Cc2cccnc2)CCN1C[C@@H](O)C[C@@H](Cc1ccccc1)C(=O)N[C@H]1c2ccccc2C[C@H]1O`, the growth was 113%.

With `NC(=O)N1CCC(CC(=O)N2CCC([C@H]3c4ncc(Br)cc4CCc4cc(Cl)cc(Br)c43)CC2)CC1`, the growth was 3.17% (active).

Regarding `COc1ccc(Cl)cc1-c1nc(C(=O)NCCN2CCCCC2)c(C(C)C)s1`, the growth was 14.8% (active).

In the case of `COc1cccc(OC2CCN(C(=O)c3cc(C(C)(C)C)nn3Cc3ccccc3)CC2)c1`, the growth is 87.4%.

`O=C(Nc1ncccc1O)c1ccc(Cn2cccn2)cc1`: the growth was 93.2%.

On to `N#Cc1ccc(-c2ccc3nc(Oc4ccc(C(F)(F)F)cn4)cn3c2)nc1`, for which the growth is 32.3%.

On to `Cc1cccc(C=NNc2cc(N3CCOCC3)nc(OCCc3ccccn3)n2)c1`, for which the growth is 45.9%.

Take `Cc1nn(-c2cccc(Cl)c2)c2c1C(C(=O)c1ccc3c(c1)OCO3)CC(=O)N2` (stereo not given): the growth is 68.8%.

For the compound `COc1cc(OC)c2c(O)nc(-c3cc(C)c(OCCO)c(C)c3)nc2c1`, the growth was 103%.

Take `C/C=C/C[C@@H](C)[C@@H](O)[C@H]1C(=O)N[C@@H](CC)C(=O)N(C)CC(=O)N(C)[C@@H](CC(C)C)C(=O)N[C@@H](C(C)C)C(=O)N(C)[C@@H](CC(C)C)C(=O)N[C@@H](C)C(=O)N[C@H](C)C(=O)N(C)[C@H](CC(C)C)C(=O)N(C)[C@@H](CC(C)C)C(=O)N(C)[C@@H](C(C)C)C(=O)N1C`: the growth was 79%.

With `CO[C@@H](C(=O)N1Cc2[nH]nc(NC(=O)c3ccc(N4CCN(C)CC4)cc3)c2C1)c1ccccc1`, the growth is 94%.

As for `Cc1cc(C)c2cc(C(=O)N[C@@H](C)c3ccccc3)[nH]c2c1`, the growth was 7.91% (active).

With `FC(F)(F)c1cc(Nc2nc3cnc(NCC4CC4)nc3n2C2CCNCC2)cc(C(F)(F)F)c1`, the growth is 34.1%.

As for `C[C@H](NC(=O)c1cc2cccc(F)c2[nH]1)c1ccccc1`, the growth is 26.9%.

For the compound `C[C@@H]1[C@@H](NC(=O)c2cn3cc(Cl)ccc3n2)C[C@H]2C[C@@H]1C2(C)C`, the growth was 69.5%.

As to `N#Cc1ccc(-c2n[nH]c3ccc(-c4n[nH]c(CC(F)(F)F)n4)cc23)cc1`, the growth is 109%.

The same assay, now with this note: 100 µM.
In the case of `COc1cccc2c1C(=O)c1c(O)c3c(c(O)c1C2=O)C[C@@](O)(C(=O)CO)C[C@@H]3O[C@H]1C[C@H](N)[C@H](O)[C@H](C)O1`, the growth was 72.5%.

For `CCN(CCO)CCCC(C)Nc1ccnc2cc(Cl)ccc12` (stereo not given), the growth is 78.2%.

Consider `CC[C@H](C)[C@H]1O[C@]2(C=C[C@@H]1C)C[C@@H]1C[C@@H](C/C=C(\C)[C@@H](O[C@H]3C[C@H](OC)[C@@H](O[C@H]4C[C@H](OC)[C@H](NC(C)=O)[C@H](C)O4)[C@H](C)O3)[C@@H](C)/C=C/C=C3\CO[C@@H]4[C@H](O)C(C)=C[C@@H](C(=O)O1)[C@]34O)O2`, for which the growth is 116%.

With `Cn1cc(CN2CCc3c(c(C(=O)NCc4nccs4)nn3Cc3ccccc3)C2)c2ccccc21`, the growth is 32.5%.

`CC(C)(C)NC(=O)[C@@H]1CN(Cc2cccnc2)CCN1C[C@@H](O)C[C@@H](Cc1ccccc1)C(=O)N[C@H]1c2ccccc2C[C@H]1O`: the growth is 90.8%.

Take `NC(=O)N1CCC(CC(=O)N2CCC([C@H]3c4ncc(Br)cc4CCc4cc(Cl)cc(Br)c43)CC2)CC1`: the growth is 11.2% (active).

In the case of `COc1ccc(Cl)cc1-c1nc(C(=O)NCCN2CCCCC2)c(C(C)C)s1`, the growth was 6.6% (active).

With `COc1cccc(OC2CCN(C(=O)c3cc(C(C)(C)C)nn3Cc3ccccc3)CC2)c1`, the growth is 118%.

As for `O=C(Nc1ncccc1O)c1ccc(Cn2cccn2)cc1`, the growth is 123%.

`N#Cc1ccc(-c2ccc3nc(Oc4ccc(C(F)(F)F)cn4)cn3c2)nc1`: the growth was 82.2%.

Take `Cc1cccc(C=NNc2cc(N3CCOCC3)nc(OCCc3ccccn3)n2)c1`: the growth was 10.4% (active).

Take `Cc1nn(-c2cccc(Cl)c2)c2c1C(C(=O)c1ccc3c(c1)OCO3)CC(=O)N2` (stereo not given): the growth is 88.3%.

For the compound `COc1cc(OC)c2c(O)nc(-c3cc(C)c(OCCO)c(C)c3)nc2c1`, the growth was 72.7%.

For the compound `C/C=C/C[C@@H](C)[C@@H](O)[C@H]1C(=O)N[C@@H](CC)C(=O)N(C)CC(=O)N(C)[C@@H](CC(C)C)C(=O)N[C@@H](C(C)C)C(=O)N(C)[C@@H](CC(C)C)C(=O)N[C@@H](C)C(=O)N[C@H](C)C(=O)N(C)[C@H](CC(C)C)C(=O)N(C)[C@@H](CC(C)C)C(=O)N(C)[C@@H](C(C)C)C(=O)N1C`, the growth is 68.9%.

As for `CO[C@@H](C(=O)N1Cc2[nH]nc(NC(=O)c3ccc(N4CCN(C)CC4)cc3)c2C1)c1ccccc1`, the growth is 77.7%.

On to `Cc1cc(C)c2cc(C(=O)N[C@@H](C)c3ccccc3)[nH]c2c1`, for which the growth was 69.4%.

Take `FC(F)(F)c1cc(Nc2nc3cnc(NCC4CC4)nc3n2C2CCNCC2)cc(C(F)(F)F)c1`: the growth was 5.31% (active).

Regarding `C[C@H](NC(=O)c1cc2cccc(F)c2[nH]1)c1ccccc1`, the growth was 6.74% (active).

As to `C[C@@H]1[C@@H](NC(=O)c2cn3cc(Cl)ccc3n2)C[C@H]2C[C@@H]1C2(C)C`, the growth was 7.3% (active).

For `N#Cc1ccc(-c2n[nH]c3ccc(-c4n[nH]c(CC(F)(F)F)n4)cc23)cc1`, the growth is 114%.
